These results are taken from ChEMBL document CHEMBL3433997, “St. Jude Leishmania screening dataset” (2016).

Holding throughout (type): functional
Assay [1] has as its target Solute carrier family 2, facilitated glucose transporter member 1 (Homo sapiens) (UniProt P11166). Kind of assay: ST_JUDE_LEISH: Cytotoxicity at 2uM final concentration against transgenic Leishmania Mexicana promastigotes LmGLUT1 that are glucose transport deficient and complemented with the human glucose transporter GLUT1. Activity is measured by DNA content using SYBR green in vitro.

Assay [2] concerns the target Hexose transporter 1 (Plasmodium falciparum) (UniProt O97467). Nature of the assay: ST_JUDE_LEISH: Cytotoxicity at 2uM final concentration against transgenic Leishmania Mexicana promastigotes LmPfHT that are glucose transport deficient and complemented with the Plasmodium falciparum hexose transporter. Activity is measured by DNA content using SYBR green in vitro.
The target in assay [3] is Glucose transporter (Leishmania mexicana) (UniProt O61059). Nature of the assay: ST_JUDE_LEISH: Cytotoxicity at 2uM final concentration against transgenic Leishmania Mexicana promastigotes LmGT2 that are glucose transport deficient and complemented with the L. Mexicana glucose transporter 2. Activity is measured by DNA content using SYBR green in vitro.

Chain of Solute carrier family 2, facilitated glucose transporter member 1 (Homo sapiens) (P11166 whole entry): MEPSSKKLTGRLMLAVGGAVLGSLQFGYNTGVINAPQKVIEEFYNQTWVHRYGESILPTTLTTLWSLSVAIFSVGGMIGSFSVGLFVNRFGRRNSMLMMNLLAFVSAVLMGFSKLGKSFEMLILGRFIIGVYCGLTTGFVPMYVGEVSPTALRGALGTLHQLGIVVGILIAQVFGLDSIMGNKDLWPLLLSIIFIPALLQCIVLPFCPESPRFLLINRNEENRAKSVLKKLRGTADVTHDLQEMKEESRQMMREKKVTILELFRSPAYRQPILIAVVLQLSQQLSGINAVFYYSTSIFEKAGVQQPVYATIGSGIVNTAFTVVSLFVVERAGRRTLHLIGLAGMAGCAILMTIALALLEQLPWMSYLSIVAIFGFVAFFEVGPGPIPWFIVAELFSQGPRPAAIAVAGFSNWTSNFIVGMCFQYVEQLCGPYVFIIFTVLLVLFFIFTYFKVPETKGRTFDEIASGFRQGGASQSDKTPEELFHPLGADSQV

`CS(=O)(=O)N1CC2(CCN(CCC(NC(=O)NCc3ccccc3Cl)c3ccc(Cl)c(Cl)c3)CC2)c2ccccc21` (stereo not given): the inhibition – broadly, the change of the read-out against control, counted positive when it falls – in assay [1] stood at 1.26%; in assay [2], 1.46%; in assay [3] it was 1.78%.

Turning to `N=C(NCCCCCCCCNC(=N)Nc1ccc(Cl)cc1)Nc1ccc(Cl)cc1`, the inhibition in assay [1] stood at 5.92%; in assay [2], 0.99%; in assay [3], 8.78%.

`CCCn1c(=N)c(C(=O)NCCc2ccccc2)cc2c(=O)n3cccc(C)c3nc21`: the results for the inhibition in assay [1], in assay [2] and in assay [3] were 5.16%, 7.01% and 2.32%, respectively.

For `CCCCCCNC(=O)C1Cc2c([nH]c3ccc(F)cc23)C2(CCN(Cc3ccccc3)CC2)N1` (stereo not given), the results for the inhibition in assay [1], in assay [2] and in assay [3] were 12.7%, 9.28% and 7.57%, respectively.

For the molecule `Cc1ccc2[nH]c3c(NCCCN4CCOCC4)ncnc3c2c1`, the figures for the inhibition in assay [1], in assay [2] and in assay [3] were 7.43%, -2.37% and 0.92%, respectively.

`NCCCNc1ccnc2cc(Cl)ccc12`: the inhibition was -0.29% in assay [1], 1.55% in assay [2] and 10.7% in assay [3].

`O=c1[nH]c2c(cc1CNC1CCCCC1)c(-c1cccc(F)c1)nn2-c1ccccc1`: the inhibition in assay [1] was 1.69%; in assay [2] it was 0.38%; in assay [3], -3.71%.

Take `Cc1cc(NC(=O)c2ccc(-c3ccccc3)cc2)no1`: the inhibition came to 4.35% in assay [1], 3.79% in assay [2] and 4.2% in assay [3].

With `CC(C)(CNCc1cccc(Oc2cccc(C(F)(F)F)c2)c1)c1nc(-c2ccnc(N)n2)c(-c2ccc(Cl)c(O)c2)[nH]1`, the inhibition in assay [1] was 6.03%; in assay [2] it was 6.79%; in assay [3], 7.44%.

With `COC(=O)c1cc(C(O)CNC(C)CCc2cccc(F)c2)ccc1O` (stereo not given), the inhibition came out at 2.72% in assay [1], 2.7% in assay [2] and 2.89% in assay [3].

On to `COc1ccc(NC(=O)N2CCCN(CCCCCNC(=O)/C=C/c3ccc(Cl)cc3)CC2)cc1Cl`, for which the inhibition stood at 2.15% in assay [1], 2.96% in assay [2] and 0.93% in assay [3].

`CS(=O)(=O)c1ccc2nc(NC(=O)c3csnn3)sc2c1`: the inhibition in assay [1] came to 3.22%; in assay [2], 3.89%; in assay [3], 4.47%.

Consider `Cc1cc(C)n(-c2nc(Nc3cccc(C(F)(F)F)c3)nc(-n3nc(C)cc3C)n2)n1`, for which the inhibition was -2.75% in assay [1], -3.09% in assay [2] and -1.11% in assay [3].

On to `O=C(NC1CCCCC1)N(Cc1ccc(-c2cccc(CNCc3ccc4c(c3)OCO4)c2)cc1)C1CCN(Cc2ccccc2)CC1`, for which the values for the inhibition in assay [1], in assay [2] and in assay [3] were 2.19%, 1.74% and 0.81%, respectively.

Take `CCc1cn2c3c(cc(C(=O)N[C@@H](Cc4ccccc4)[C@H](O)CNC(C)C)cc13)N(C)S(=O)(=O)C2`: the figures for the inhibition in assay [1], in assay [2] and in assay [3] were -2.02%, -1.87% and 0.06%, respectively.

For `c1cc(-c2ccc(CNCCCN3CCOCC3)cc2)cc(-c2nc3ccccc3[nH]2)c1`, the inhibition in assay [1] is 1.09%; in assay [2], -0.33%; in assay [3], 2.29%.

As to `CN1CCc2cc(Br)c(O)cc2C1Cc1ccccc1Cl` (stereo not given), the inhibition in assay [1] is -1.43%; in assay [2] it was -1.61%; in assay [3] it was -2.87%.

`Cc1cccc2nc(-c3cccc(-c4ccc(NC(=O)C(=O)c5cccn5C)cc4)c3)[nH]c12`: the inhibition is 2.86% in assay [1], 0.6% in assay [2] and -2.97% in assay [3].

As for `CCN1CCC(N2CCC(C(=O)Nc3cccc(-c4cccc(Cl)c4)c3)CC2)CC1`, the inhibition in assay [1] was 0.8%; in assay [2], -1.24%; in assay [3] it was 2.7%.

Regarding `N#Cc1cccc(CN(Cc2ccc(Cl)c(Cl)c2)S(=O)(=O)c2cccc([N+](=O)[O-])c2)c1`, the inhibition is 2.24% in assay [1], -0.37% in assay [2] and 4.05% in assay [3].

As for `CCCCc1nc2nc(N)nc(N)c2cc1CCC`, the values for the inhibition in assay [1], in assay [2] and in assay [3] were 1.72%, 6.46% and 1.5%, respectively.

As for `CN(C)c1ccc(/C=C2\S/C(=N\c3ccccc3)N(c3ccccc3)C2=O)cc1[N+](=O)[O-]`, the figures for the inhibition in assay [1], in assay [2] and in assay [3] were 2.12%, 1.07% and -0.79%, respectively.

As for `COc1ccc(-c2cnc3[nH]cc(-c4ccc(CCC(=O)O)cc4)c3c2)cn1`, the inhibition stood at 5.06% in assay [1], 4.52% in assay [2] and 6.38% in assay [3].

Regarding `COc1ccc(NC(=O)/C=C/c2cc(Br)ccc2F)cc1OCCN(C(C)C)C(C)C`, the inhibition in assay [1] was determined as 0.52%; in assay [2], 0.38%; in assay [3] it was 0.14%.

With `O=C(Nc1ccc(OC2CCN(Cc3ccc(F)cc3)CC2)c(Cl)c1)c1ccccc1`, the inhibition in assay [1] is -3.58%; in assay [2], 0.82%; in assay [3], 6.06%.

For `Oc1ccc2[nH]c(-c3cccc(F)c3)nc2c1CN1CCC(O)(c2ccccc2)CC1`, the results for the inhibition in assay [1], in assay [2] and in assay [3] were 3.21%, 4.5% and 1.7%, respectively.

Take `N=C(N)NN=CC(=O)Nc1cc([N+](=O)[O-])cc([N+](=O)[O-])c1`: the inhibition in assay [1] was 8.23%; in assay [2] it was 7.12%; in assay [3], 6.66%.

On to `Fc1ccc2[nH]c(-c3ccc(-c4ccc(CNCC5CCCO5)cc4)s3)nc2c1` (stereo not given), for which the inhibition was 11.9% in assay [1], 9.33% in assay [2] and 11% in assay [3].

In the case of `O=C(Nc1ccc(Cn2nc(Cl)c(N3CCCNCC3)cc2=O)cc1)c1ccc(-c2ccccc2)cc1`, the inhibition came out at 7.36% in assay [1], 5.68% in assay [2] and 4.52% in assay [3].

`COc1ccc2nccc([C@@H](O)CN3CCC(NC(=O)c4ccc(Cl)c([N+](=O)[O-])c4)CC3)c2c1`: the inhibition in assay [1] stood at 13.3%; in assay [2] it was 8.44%; in assay [3] it was 0%.

For `CC(C)Sc1nc2c(c(=O)n1Cc1ccco1)C1(CCCC1)Cc1ccccc1-2`, the inhibition in assay [1] came out at 6.99%; in assay [2] it was 4.28%; in assay [3], 6.08%.

Consider `COc1ccc2c(c1)CC(C)(C)NC2CCCCCCCCC1NC(C)(C)Cc2cc(OC)ccc21` (stereo not given), for which the inhibition was found to be 2.26% in assay [1], 2.26% in assay [2] and 0.77% in assay [3].

Regarding `Cc1cc(N[C@@H](CC(C)C)C(=O)NCCc2ccccc2)nc(NCc2ccccc2C)n1`, the inhibition in assay [1] was 2.23%; in assay [2], 4.73%; in assay [3], -0.21%.

As to `CN(c1ccc(C(=O)N[C@@H](CCC(=O)O)C(=O)O)cc1)S(=O)(=O)c1ccc2nc(N)[nH]c(=O)c2c1`, the inhibition in assay [1] is 2.98%; in assay [2], -0.77%; in assay [3], 0.27%.

As to `COc1ccc(-c2cccc(NC(=O)c3cccc(C#N)c3)c2)cc1CN1CCNCC1`, the figures for the inhibition in assay [1], in assay [2] and in assay [3] were 11%, 11.2% and 10.6%, respectively.
